Measured values reported in PubChem BioAssay AID588335 (The Scripps Research Institute Molecular Screening Center, 2011).
The campaign covered roughly 360,000 compounds. About 4,500 (1.2%) were called active. This is one part of a sample in which actives are shown more often than they occur. A number with no mark means an inactive call. No stated cut-off is given here; in the data, active means inhibition above about 30%; inactive means the rest.

Assay: GDH-TPI coupling enzyme inhibitors, primary screen, artefact control for M. tuberculosis FBA inhibitor project, biochemical, absorbance, full deck (AID 588335);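 further: 0% = DMSO wells and 100% = wells lacking the enzyme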
Conditions: GDH-TPI coupled enzyme counterscreen, NADH absorbance; at 4.8 µM; hits give high values

Compound | inhibition
CN(C(=O)CN1C(=O)S/C(=C\c2ccccc2F)C1=O)C1CCS(=O)(=O)C1 (stereo not given) | 9.17%
OCCNc1nc2ccccc2n1-c1ncnc2sc3c(c12)CCC3 | 7.12%
Cc1cccc(NC(=O)/C=C/c2ccc3c(c2)OCO3)n1 | 28.3%
O=C(NC1CCC(O)CC1)c1ccc(S(=O)(=O)NCc2ccco2)cc1 (stereo not given) | 11.2%
COc1ccc(/C=N/N=C/c2c[nH]c(=O)c(C#N)c2Nc2ccccc2)cc1 | 50.2% (active)
COc1ccc2c(c1)CCc1cn3ncc(C#N)c3nc1-2 | 2.17%
CC1CCN(C(=O)Cn2cc(C(=O)c3ccco3)c3ccccc32)CC1 | 21.1%
Cc1ccc(C(=O)CN2C(=O)NC3(CCc4ccccc43)C2=O)c(C)c1 (stereo not given) | -0.34%
Cc1c(C(=O)NCCN2C(=O)S/C(=C\c3cccs3)C2=O)cccc1[N+](=O)[O-] | 39.5% (active)
COc1cc(C=NC2CCCCC2)ccc1O | 32.4% (active)
CCC(C)(C)c1ccc(OCC(=O)N(C)C)c(C(C)(C)CC)c1 | 1.89%
Cc1nc(Cl)cc(N/N=C/c2ccccc2)n1 | 39.2% (active)
CCCCc1ccc(S(N)(=O)=O)cc1 | 1.6%
COc1ccc(S(=O)(=O)N2CCCC2CNC(=O)C(=O)NC2CC2)cc1 (stereo not given) | -18%
CCCc1nc(N2CCN(C)CC2)c2sc(=S)n(-c3ccccc3)c2n1 | 11.9%
COc1ccc(/C=C(/NC(=O)c2ccc(C)cc2)c2nc3ccccc3[nH]2)cc1OC | 46.6% (active)
CCCCNC(=O)CSc1nc2n[nH]c(C)c2c(=N)n1-c1cccc(Cl)c1C | 33.5% (active)
O=C(N/N=C/c1ccoc1)c1ccc(Cl)cc1Cl | -4.38%
O=C(N/N=C/c1ccsc1)c1cc(O)cc(O)c1 | 4.09%
O=C(Nc1ccc(N2CCOCC2)cc1)c1cccc2c(-c3ccc(F)c(F)c3)coc12 | 1.77%
CC(C)c1ccccc1OCC(O)CN(CC(O)COc1cccc2ccccc12)C(C)C (stereo not given) | 6.49%
COc1ccccc1-n1ccnc(SCC(=O)NC2CCCCC2)c1=O | 7.32%
Cc1cc(C)nc(NS(=O)(=O)c2ccc(N/C=C\C(=O)c3cccs3)cc2)n1 | 10.6%

Compound | inhibition
COc1ccc(CNC(=O)C[C@H]2C[C@H](C(=O)N3CCOCC3)[C@@]3(CCC4CCCC4)c4[nH]c5ccc(Cl)cc5c4CCN3C2=O)cc1OC | -3.13%
O=C(NCc1ccco1)/C(=C/c1cccc([N+](=O)[O-])c1)NC(=O)c1ccco1 | -4.48%
CCCC(=O)N1CCC(CCC(=O)NC2CC2)CC1 | -6.29%
CCN(CC)C(=O)C1CCCN(Cc2cccc(Cl)c2)C1 (stereo not given) | 11.3%
COc1ccccc1NC(=O)CSc1nc2sc3c(c2c(=O)n1-c1ccccc1)CCN(C)C3 | 33.1% (active)
O=C(NCc1cccs1)c1ccc2c(c1)ncn2C1CCCC1 | -1.75%
CC1(C)COC(c2cccn2Cc2ccccc2Cl)=N1 | 12.7%
CC(C)NS(=O)(=O)c1ccc(NC(=O)c2cccnc2)cc1 | -0.48%
O=C(Nc1ccc(F)c([N+](=O)[O-])c1)C1CCCO1 (stereo not given) | 7.32%
CCNC(=S)N(CCN(CC)CC)Cc1cc2cc3c(cc2[nH]c1=O)OCO3 | 40.6% (active)
COc1cc(/C=C/C(=O)Nc2ccc(OC)c(S(=O)(=O)N3CCOCC3)c2)ccc1OCC#N | 34.9% (active)
COc1ccc(/C=C(/NC(=O)c2ccco2)C(=O)Nc2ccc(C(C)=O)cc2)cc1 | 33.5% (active)
CCOC(=O)N1CCN(C(=O)CSc2nnc(-c3c[nH]c4ccccc34)n2CCOC)CC1 | 21.3%
O=C1NC(=O)C(CCc2ccccc2)(c2ccccc2)N1 (stereo not given) | 2.63%
Nc1nc(O)c(CC(=O)O)s1 | 5.96%
COc1ccc(-c2noc(C(C)NS(=O)(=O)c3ccc(NC(C)=O)cc3)n2)cc1 (stereo not given) | -8.81%
O=C1CC(c2ccccc2)C(=O)N2C(=O)CC(c3ccccc3)C(=O)N12 (stereo not given) | 1.76%
COc1ccc(CCC(=O)Nc2ccc(Cl)c(S(=O)(=O)N3CCOCC3)c2)cc1OC | 5.73%
Cc1ccccc1C(CC(=O)c1cccs1)C(C#N)C#N (stereo not given) | 0%
Cc1cc(=O)oc(C)c1C(=O)NCc1ccc(F)cc1 | 16.2%
C/C(=C\C(=O)c1ccccc1)Nc1cccc(O)c1 | 8.48%
O=c1cc(N2CCCCC2)c(-c2ccccc2)nn1Cc1cccc(F)c1 | 10.7%
O=C(Nc1cnccn1)c1cccnc1 | -10.2%

Compound | inhibition
C=CCCC(=O)Nc1nc(C)c(-c2csc(Nc3ccc(Cl)cc3)n2)s1 | 16.8%
O=C(CCn1c(=S)[nH]c2cc3c(cc2c1=O)OCO3)NCc1ccc(Cl)cc1 | 20.7%
O=C(NCc1ccco1)/C(=C\c1cccc([N+](=O)[O-])c1)NC(=O)c1ccco1 | 16.8%
CSC1=N/C(=C\C=C\c2cccs2)C(=O)S1 | 4.56%
Cc1cc(/C=N/Nc2ccc([N+](=O)[O-])cn2)c(C)n1-c1cccc(C(=O)O)c1 | 38% (active)
COc1ccc(-c2cc(C(=O)NC(Cc3c[nH]c4ccccc34)C(=O)O)c(C)o2)cc1OC (stereo not given) | 1.44%
Cc1noc(COc2ccccc2OCc2onc(C)c2Cl)c1Cl | -5.03%
C[C@H]1Cn2cnc(C(=O)N[C@@H](Cc3c[nH]c4ccccc34)C(=O)OC(C)(C)C)c2C(=O)N1 | 7.22%
Cc1noc(NS(=O)(=O)c2ccc(NC(=O)C34CCC(CC3)C4)cc2)c1C | -6.12%
COc1ccc(CCNC(=O)COC(=O)Cc2cccc(F)c2)cc1 | -8.97%
c1ccc2[nH]c(-c3nc4ccccc4[nH]3)nc2c1 | 36.1% (active)
CCOc1ccccc1/C=N/Nc1nc2ccccc2o1 | 8.78%
O=C(CNc1cccc(S(=O)(=O)N2CCCCC2)c1)Nc1ccccc1F | 5.6%
CNC(=O)/C(=C\C=C\c1ccccc1)NC(=O)c1ccc([N+](=O)[O-])cc1 | 39.1% (active)
CCOC(=O)c1cc2cc3ccccc3cc2oc1=O | 38.1% (active)
CC(OC(=O)Cc1ccc(F)cc1)C(=O)N1CCc2ccccc21 (stereo not given) | 3.45%
COc1cccc(/C=C(/CC(=O)Nc2ccc(N3CCOCC3)cc2)c2nc3ccccc3s2)c1 | 32.1% (active)
CCOC(=O)N1CCN(C(=O)Cn2cnc3ccccc3c2=O)CC1 | 2.24%
O=C(O)C1=CCCN(CCON=C(c2ccccc2)c2ccccc2)C1 | -4.66%
CSc1ccc(/C=C2\NC(=O)NC2=O)cc1 | 27.3%
CC(C)CC1(C(=O)NCc2ccccn2)C=CCN1C(=O)c1ccccc1 (stereo not given) | 1.72%
CCCN(CC(=O)NC(=O)NC1CCCCC1)CC(=O)Nc1cc(Cl)ccc1Cl | -7.58%
CC(OC(=O)CNS(=O)(=O)/C=C/c1ccccc1)C(=O)Nc1ccc(S(=O)(=O)N2CCCC2)cc1 (stereo not given) | -3.69%

Compound | inhibition
CSCC[C@H](NC(=O)OC(C)(C)C)C(=O)N/N=C/c1cc2ccc(C)cc2nc1Cl | 14.8%
Cc1cc(/C=N/NC(=O)CC2(C)OCCO2)c(C)n1-c1ccc(Cl)c(Cl)c1 | 0.72%
Cc1ccc(-c2cc(C(=O)NN)n[nH]2)o1 | -4.43%
O=C(NCc1cccnc1)c1cc(C2CCCCN2C(=O)CCc2ccccc2)on1 (stereo not given) | 1.83%
Cc1nnc(Sc2nc3c(c(=O)[nH]c(=O)n3C)n2Cc2ccccc2)s1 | 3.35%
COc1ccccc1C(=O)Nc1ccnn1C1CCN(C(=O)C(C)(C)C)CC1 | 2.52%
O=C1NC(c2ccccc2)CCC1(Cl)Cl (stereo not given) | 3.97%
CN(C(=O)C1CCN(c2ncnc3c2nc2n3CCCCC2)CC1)C1CCCCC1 | -2.53%
Cc1cc(/C=N/n2cnnc2)c(C)n1-c1ccc2ncccc2c1 | 15%
COc1ccc([C@H]2CC(=O)C=C(c3ccc(C)cc3)C2)cc1 | 13.4%
Cc1ccc(N2C(=O)C3C4C=CC(CC4)C3C2=O)cc1Cl (stereo not given) | 0%
O=C(NNC1=NCCC1)c1cccc(S(=O)(=O)N2CCCCC2)c1 | 5.45%
COCCNc1cc(NCCOC)c([N+](=O)[O-])cc1[N+](=O)[O-] | 15.1%
O=c1c2ccccc2nc2n1C(CSCc1ccccc1)CS2 (stereo not given) | 2.03%
O=C(CCNC(=O)c1ccccc1)NN=Cc1ccc(Br)o1 | 8.77%
CCc1ccc(-c2cc3c(=O)n(CC(=O)NCCCN4CCN(Cc5ccccc5)CC4)nc(C)n3n2)cc1 | 5.56%
CCOc1cc(/C=N/NC(=O)CN2CCCCC2)ccc1O | 21.8%
O=C(NCc1ccccc1Cl)C1CCN(c2ncnc3c2nc2n3CCCCC2)CC1 | -11.1%
Cc1ccc(C(=O)N/C(=C/c2cccnc2)C(=O)O)cc1 | 1.45%
c1ccc(-n2nnnc2N2CCOCC2)cc1 | 2.54%
O=C(N/N=C/c1ccc(O)cc1)/C(=C/c1ccc([N+](=O)[O-])cc1)NC(=O)c1ccccc1 | 39% (active)
